These results are taken from PubChem BioAssay (NCI).

Common to all, as to experiment: NCI-60 one-dose screen, 48 h (100 = growth as untreated, 0 = no growth, -100 = all killed)
Conditions in all cases: 10 µM unless noted

Assay [1] deals with NCI-H23 lung.
In assay [2] the test system is NCI-H226 lung.
The subject of assay [3] is NCI-H322M lung.
Assay [4] relates to HOP-62 NSCLC.
Assay [5] deals with NCI-H460 lung.
In assay [6] the test system is HOP-92 NSCLC.
The test system of assay [7] is A549/ATCC NSCLC.
Assay [8] concerns COLO 205 colon.
Assay [9] deals with 786-0 renal.
For assay [10], the system named is NCI-H522 lung.

SMILES strings stand for the structures. Compounds without any hit were thinned out: in the full panel of roughly 83,000, 20% have a hit.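 Activity criterion: percent growth below 10, measured after cells in 96-well plates were exposed to a single compound concentration for 48 hours.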 Values without a mark were called inactive. Active and inactive are the calls of the source.

For the compound `N#C/C(=C\c1ccc(C(F)(F)F)cc1)c1cc2ccccc2[nH]1`, the growth in assay [1] is 98.1%; in assay [2], 101%; in assay [3] it was 100%; in assay [4] it was 99.8%; in assay [5], 97.7%; in assay [6], 119%. Besides, the results for the growth in assay [7] and in [8] were 100% and 113%, respectively.

Turning to `COc1ccc2c(c1)C(=O)CC(c1ccccc1OC)O2` (centres undefined), the growth in [1] was 86.9%; in assay [2], 93.8%; in assay [3], 104%; in assay [4], 92.6%; in assay [5] it was 100%; in assay [6] it was 94.3%. Also, the growth is 96% in assay [7], 104% in [9] and 109% in [8].

`CCOC(=O)CSc1nc2ccccc2c(=O)n1Cc1ccc(S(N)(=O)=O)cc1`: the growth was 98% in [1]; 100% in assay [2]; 99.7% in assay [3]; 95.5% in [4]; 101% in [5]; 94.6% in assay [6]. The growth is 98% in [7], 104% in [9] and 106% in assay [8].

For `COc1ccc(CCn2cncc2-c2c[nH]c3ccccc23)cc1`, the growth in assay [1] is 82%; in assay [2], 81.3%; in [3] it was 92.8%; in assay [4] it was 72.8%; in [5] it was 92.5%; in assay [6], 60.7%. Further, the growth in assay [7] is 99.2%; in assay [8], 96.9%.

In the case of `COc1ccc(C(=O)CC#N)cc1`, the growth was 107% in [1]; 98% in assay [2]; 120% in [3]; 122% in [4]; 108% in [5]; 119% in assay [6]. Further, the growth in assay [7] was 104%; in [9], 107%; in assay [8], 117%.

With `O=C(Nc1ccc(NC(=O)c2cc(=O)[nH]c3ccccc23)cc1)Nc1cccc(Cl)c1`, the growth in [1] was 87.9%; in assay [2], 70%; in assay [3], 80.2%; in assay [4], 66.2%; in assay [5] it was 86.3%; in assay [6] it was 81.1%. Besides, the growth in assay [7] was 93.5%; in assay [9], 98.3%; in assay [8] it was 90.1%.

Turning to `CC1(C)CC[C@]2(C(=O)O)CC[C@]3(C)C(=CC[C@@H]4[C@@]5(C)Cc6c([nH]c7ccccc67)C(C)(C)[C@@H]5CC[C@]43C)[C@@H]2C1`, the growth was 32.8% in assay [1]; 48.9% in assay [2]; 27.3% in assay [3]; 28.2% in [4]; 16.7% in assay [5]; 60.3% in [6]. For the same compound, the growth in assay [7] was 17.8%; in assay [9] it was 37.7%; in assay [8] it was -15.5% (active).

On to `O=C(O)c1ccc(-c2nn(-c3ccc(C(F)(F)F)cc3)cc2CNc2ccc(Oc3ccccc3)cc2)cc1`, for which the growth is 91.7% in assay [1]; 86.8% in assay [2]; 70.8% in assay [3]; 103% in assay [4]; 87.4% in assay [5]; 93.3% in assay [6]. Moreover, the growth in assay [7] was 47.9%; in [9], 93.4%; in assay [8], 111%.

`COc1cc(/C=C/c2cc(O)c(C(C)=O)c(O)c2)cc2c1O[C@]1(C)CC[C@@H](O)C(C)(C)[C@H]1C2`: the growth in [1] is 73.6%; in [2] it was 89%; in assay [3] it was 76.2%; in [4], 52.7%; in assay [5], 76.3%; in assay [6], 95.5%. Moreover, the growth was 81.4% in assay [7], 7.29% (active) in assay [9] and 94.5% in [8].

For `Cc1nc2sccn2c1-c1nc2sccn2c1/C=C1/C(=O)Nc2ccccc21`, the growth in [1] was 53.4%; in [2] it was 63.1%; in assay [3] it was 67.1%; in assay [4] it was 53.7%; in [5], 20.5%; in assay [6] it was 4.55% (active). In addition, the growth in assay [7] was 39.5%; in [9], 51.1%; in [8], 20.1%.

On to `C=C(C)[C@@H]1CC[C@]2(CN)CC[C@]3(C)[C@H](CC[C@@H]4[C@@]5(C)CCCNC(C)(C)[C@@H]5CC[C@]43C)[C@@H]12`, for which the growth in assay [1] is 10.5%; in assay [2] it was 53.9%; in [4], 21.2%; in assay [5] it was -78.3% (active); in assay [6] it was -29.4% (active); in assay [10] it was -31% (active). Further, the growth in assay [7] was -68.4% (active); in [9], -97.2% (active); in assay [8], -71.2% (active).

Take `CCOC(=O)Oc1c(OC)cc(C(=O)c2ccc(OC)c(OC(=O)CCl)c2OC)cc1OC`: the growth in [1] was 32.5%; in [2], 64.5%; in assay [4], 16.9%; in assay [5], 10.4%; in assay [6], 57%; in assay [10], 8.85% (active). The growth in assay [7] was 22.9%; in [9] it was 19.2%; in assay [8] it was 94.8%.

Turning to `COc1ccccc1NC(=O)C1CC(c2ccc(F)cc2)=NO1` (centres undefined), the growth was 100% in assay [1]; 99.2% in assay [2]; 97.5% in assay [4]; 98.5% in [5]; 89.7% in assay [6]; 92.6% in assay [10]. Further, the results for the growth in assay [7], in assay [9] and in [8] were 95.2%, 101% and 111%, respectively.

In the case of `C/C=C(\C)C(=O)NC1=CC[C@@]2(C)C(=CCC3C2CC[C@@]2(C)C3CC[C@@H]2C(C)N(C)C)C1=O` (some centres undefined), the growth in assay [1] was 39.2%; in [2], 89.6%; in assay [4] it was 46.4%; in [5], 17.4%; in assay [6], 40.6%; in [10], 77.9%. Besides, the growth was 60.8% in [7], 44.2% in assay [9] and -8.4% (active) in assay [8].
